B1: PhoQ; a variant is named by its letters at X, in order, P23837 (parent)
chain: MKKLLRLFFPLSLRVRFLLATAAVVLVLSLAYGMVALIGYSVSFDKTTFRLLRGESNLFYTLAKWENNKLHVELPENIDKQSPTMTLIYDENGQLLWAQRDVPWLMKMIQPDWLKSNGFHEIEADVNDTSLLLSGDHSIQQQLQEVREDDDDAEMTHSVAVNVYPATSRMPKLTIVVVDTIPVELKSSYMVWSWFIYVLSANLLLVIPLLWVAAWWSLRPIEALAKEVRELEEHNRELLNPATTRELTSLVRNLNRLLKSERERYDKYRTTLTDLTHSLKTPLXXLQXXLRSLRSEKMSVSDAEPVMLEQISRISQQIGYYLHRASMRGGTLLSRELHPVAPLLDNLTSALNKVYQRKGVNISLDISPEISFVGEQNDFVEVMGNVLDNACKYCLEFVEISARQTDEHLYIVVEDDGPGIPLSKREVIFDRGQRVDTLRPGQGVGLAVAREITEQYEGKIVAGESMLGGARMEVIFGRQHSAPKDE

Whole data set: some 140,000 sequences, median “enrichment ratio after two sorts for PhoP signalling” near 0, cut for the highest 2% near 11. What follows is part of a selection rich in the highest values, with near analogues and random picks from the rest. Bounds are passed on as bounds.

The variants in this assay derive from B1. Briefly: enrichment ratio after two sorts for PhoP signalling (ratio (wild type AVST 3.29)); higher = more functional. The following applies: with PhoP (E. coli).
For GFAN, the enrichment ratio was not above 0.25.
For the variant KGPY, the enrichment ratio is not above 0.25.
As for KQLV, the figure is not above 0.25; as for SKHK, not above 0.25; as for SKLV, 12.
Then KSLV, with not above 0.25.
Then FSLV, with 8.86; and NSLV, with 2.78.
With TSLV, the enrichment ratio was determined as 14.6.
Take SSLV: the enrichment ratio was 16.8.
Regarding SALV, the enrichment ratio is 14.6.
Then SFLV, with 1.19; and DLQF, with not above 0.25.
As for PGYR, the figure is not above 0.25; as for QDIQ, not above 0.25.
As for RNIE, the figure is not above 0.25.
Take YSWN: the enrichment ratio is not above 0.25.
Regarding IQID, the enrichment ratio was not above 0.25.
As for LDQS, the figure is not above 0.25; as for STLV, 15.4.
With DPLV, the enrichment ratio was not above 0.25.
For MMLV, the enrichment ratio is not above 0.25.
As for KYLV, the figure is not above 0.25.
Take MELV: the enrichment ratio turned out to be 18.1.
Then MPLV, with not above 0.25.
As for SYLV, the figure is 0.334; as for QPLV, not above 0.25.
As for SPLV, the figure is not above 0.25; as for YGLV, 13.5; as for SQLV, 11.8.
For NFLV, the enrichment ratio was not above 0.25.
In the case of ITPL, the enrichment ratio was not above 0.25.
Then WHNG, with not above 0.25.
For the variant TSSF, the enrichment ratio came out at 9.67.
On to YPTT, for which the enrichment ratio was not above 0.25.
Then ISMW, with not above 0.25; and FIHY, with not above 0.25; and QLFD, with 3.39.
Regarding HRQG, the enrichment ratio is not above 0.25.
Then YGLM, with 13; and YGDM, with 0.798.
Then YGWM, with not above 0.25; and HFAL, with not above 0.25.
As for SCRE, the figure is not above 0.25; as for DVLL, not above 0.25.
TESE: the enrichment ratio was 20.
As for TASE, the figure is 11.3.
With DDSE, the enrichment ratio amounted to 1.96.
As for NESE, the figure is not above 0.25.
As for SESE, the figure is 24.9; as for KASE, not above 0.25; as for TISE, 24.4.
As for SLSE, the figure is 1.48; as for NASE, not above 0.25; as for RISE, not above 0.25.
For QESE, the enrichment ratio was not above 0.25.
As for AISE, the figure is 2.44; as for HLPY, not above 0.25; as for MSKE, not above 0.25.
As for YPSK, the figure is not above 0.25; as for TVFP, not above 0.25; as for VDTN, not above 0.25.
Then SPSE, with not above 0.25.
For the variant TVSE, the enrichment ratio amounted to 14.1.
As for SQSE, the figure is 11.4.
As for NVSE, the figure is not above 0.25; as for SRSE, not above 0.25.
As to SDSE, the enrichment ratio is not above 0.25.
In the case of DPSE, the enrichment ratio is not above 0.25.
Then LNSE, with not above 0.25; and SISE, with 12.6; and KYSE, with not above 0.25.
Then GNSE, with not above 0.25; and SNSE, with 16.4.
Then FFRE, with not above 0.25; and EVVH, with not above 0.25; and TGPK, with not above 0.25.
Turning to GKHW, the enrichment ratio is not above 0.25.
Then FNVA, with not above 0.25.
Then KTII, with not above 0.25.
As for SGSE, the figure is 15.4; as for TGSE, 7.38; as for GGSE, not above 0.25.
In the case of IEKG, the enrichment ratio was not above 0.25.
Then LARL, with not above 0.25; and SSPS, with not above 0.25; and YHLR, with not above 0.25.
Then MSTA, with not above 0.25; and MSPI, with not above 0.25.
With MSPM, the enrichment ratio was not above 0.25.
As to MSGM, the enrichment ratio amounted to 6.76.
In the case of MSWI, the enrichment ratio was 14.1.
Then MSYK, with not above 0.25.
As for MSCA, the figure is 0.541.
As for MSWM, the figure is 23.7; as for MSCS, 0.763.
In the case of MSYD, the enrichment ratio was not above 0.25.
Take MSCI: the enrichment ratio is 16.7.
In the case of MSYI, the enrichment ratio stood at 12.1.
As for KTWF, the enrichment ratio is not above 0.25.
Turning to YIVR, the enrichment ratio is not above 0.25.
On to DSYR, for which the enrichment ratio was not above 0.25.
As for WDLV, the figure is not above 0.25; as for SPGS, not above 0.25; as for AEGC, 2.22.
As for MSAT, the figure is 7.26; as for KSFY, not above 0.25; as for MSSF, 0.41.
As for MAFL, the enrichment ratio amounted to 12.9.
Then MSAS, with 12.6.
Then MSFY, with 12.3.
As for MSFD, the figure is not above 0.25; as for NAFL, 0.25.
As to KAFL, the enrichment ratio is not above 0.25.
As for MSSM, the figure is 11.9; as for MSQM, not above 0.25; as for WIAS, not above 0.25.
Then PAHY, with not above 0.25; and AKLK, with not above 0.25; and MEND, with not above 0.25.
As for PTHW, the figure is not above 0.25; as for AVIT, 1.3.
Regarding MIMD, the enrichment ratio is not above 0.25.
As for LLDF, the figure is not above 0.25; as for NAWF, not above 0.25; as for PFLK, not above 0.25.
Consider RPFK, for which the enrichment ratio is not above 0.25.
As for MSFC, the figure is 14.1; as for MSHQ, 12; as for MSHP, not above 0.25.
Then MSGI, with 17.5; and MSFA, with 2.31.
Turning to MSGD, the enrichment ratio was not above 0.25.
On to MSLF, for which the enrichment ratio stood at 1.86.
Then MSGR, with not above 0.25; and MSTC, with 1.5.
As for MSTD, the figure is not above 0.25; as for MSLM, 15.9.
Then MSLA, with 5.33; and IAPP, with not above 0.25.
Take NMIK: the enrichment ratio was not above 0.25.
As for DCGT, the figure is not above 0.25; as for EMPS, not above 0.25; as for NEEL, not above 0.25.
As to MHMN, the enrichment ratio was not above 0.25.
Then NGVW, with not above 0.25; and MSFL, with 13.3; and MEFL, with 8.98.
Take MSTI: the enrichment ratio was determined as 18.2.
Then MSLY, with 0.424.
Consider KSFL, for which the enrichment ratio is not above 0.25.
MRHM: the enrichment ratio was not above 0.25.
As for KSHM, the figure is not above 0.25; as for MSGQ, 14.3; as for MSCF, 1.71.
For MSHM, the enrichment ratio worked out at 22.
For the variant MSGG, the enrichment ratio is not above 0.25.
On to MSGA, for which the enrichment ratio was found to be 0.29.
Then SKYM, with not above 0.25.
Then CCSC, with not above 0.25; and FTRK, with not above 0.25; and MDDW, with not above 0.25.
Then ADPG, with not above 0.25.
On to VPPG, for which the enrichment ratio was not above 0.25.
As for LIYG, the figure is not above 0.25; as for MSCV, 15.3.
Regarding MSEL, the enrichment ratio was not above 0.25.
Then MSWL, with 14.4; and MSCE, with not above 0.25; and MSRL, with not above 0.25.
For the variant MSTW, the enrichment ratio is not above 0.25.
As for GKQS, the figure is not above 0.25; as for SDCI, 4.22.
As for QYNK, the figure is not above 0.25; as for GGPL, not above 0.25.
For the variant SNVY, the enrichment ratio came out at 1.11.
KKII: the enrichment ratio was not above 0.25.
As for AKII, the figure is 13.6; as for KAII, not above 0.25.
Then ADII, with 1.41; and NAII, with not above 0.25; and AAII, with 12.4.
Then DMTW, with not above 0.25; and IQGQ, with not above 0.25; and GIPQ, with not above 0.25.
With YTSL, the enrichment ratio was not above 0.25.
Then TTSL, with 17.6; and KQSL, with not above 0.25.
Then CVSL, with not above 0.25; and GTSL, with 9.63.
Then CTSL, with 11.6; and TVPF, with not above 0.25; and QVGW, with 2.43.
With EDEG, the enrichment ratio is not above 0.25.
Then FEDM, with not above 0.25; and RRYY, with not above 0.25.
As for YGSL, the figure is not above 0.25; as for RGLA, not above 0.25.
As for NGLT, the figure is not above 0.25; as for RYEP, not above 0.25; as for RGLT, not above 0.25.
NGLA: the enrichment ratio is not above 0.25.
Then AGLT, with 7.3; and IPEP, with not above 0.25; and AGLS, with 13.8.
For the variant TGLA, the enrichment ratio was 27.5.
For the variant TGLT, the enrichment ratio stood at 13.5.
As for ECEP, the figure is 15.1; as for AGLA, 4.99.
Consider VHMY, for which the enrichment ratio was not above 0.25.
Consider LARA, for which the enrichment ratio was not above 0.25.
As for WQQI, the figure is not above 0.25; as for FPEF, not above 0.25.
With IHDS, the enrichment ratio was not above 0.25.
For DVNT, the enrichment ratio is not above 0.25.
As for TGWI, the enrichment ratio came out at 26.1.
With EHHF, the enrichment ratio is not above 0.25.
As for NGLN, the figure is not above 0.25.
As for TGLN, the figure is 25.4; as for TGLS, 14.9; as for RGLS, not above 0.25.
As for EHHK, the figure is 14.4.
CFLN: the enrichment ratio was not above 0.25.
Then KSWI, with not above 0.25; and NGLS, with not above 0.25.
In the case of EHHE, the enrichment ratio is not above 0.25.
Then WIWI, with not above 0.25; and FPGM, with not above 0.25; and LGWH, with not above 0.25.
As for GMYH, the figure is not above 0.25.
Take PFMM: the enrichment ratio was not above 0.25.
For the variant RQLT, the enrichment ratio was not above 0.25.
As for HMPW, the figure is not above 0.25.
Take GHLA: the enrichment ratio was not above 0.25.
For the variant DNNV, the enrichment ratio was not above 0.25.
Then TWFG, with not above 0.25; and WQAF, with not above 0.25; and STAW, with 13.1.
WIAW: the enrichment ratio is not above 0.25.
Then YTAW, with not above 0.25; and KYAW, with not above 0.25.
As for SIAW, the figure is 16.5; as for SQAW, not above 0.25.
As for FGTC, the figure is not above 0.25.
With RLLI, the enrichment ratio was not above 0.25.
As for DHVP, the figure is not above 0.25; as for YTSI, not above 0.25; as for ITSI, not above 0.25.
As for TTSI, the figure is 17.1; as for LTSI, not above 0.25; as for KQSI, not above 0.25.
As for CTSI, the figure is 19.6.
As to PECL, the enrichment ratio is not above 0.25.
With DRWN, the enrichment ratio is not above 0.25.
As for QETT, the figure is not above 0.25; as for METT, 13; as for TETT, 25.2.
Then MHTT, with not above 0.25; and MFTT, with not above 0.25; and NETT, with not above 0.25.
Then DEMI, with not above 0.25; and SQNC, with not above 0.25.
For the variant EVAF, the enrichment ratio is not above 0.25.
As to GNFR, the enrichment ratio was not above 0.25.
As for PGNR, the figure is not above 0.25.
Take RASR: the enrichment ratio is not above 0.25.
Then SEIV, with 18.7; and SEAE, with 5.82; and SPIA, with not above 0.25.
Then SEIC, with 32.9; and SEAV, with 13.6.
Then STAV, with 5.94; and DDIA, with not above 0.25.
In the case of SEWV, the enrichment ratio is 0.784.
Then MEIC, with 11; and SEIS, with 8.01.
Then SERC, with not above 0.25; and SEIA, with 13.7.
Then DHWR, with not above 0.25; and MSEQ, with not above 0.25; and LCAF, with not above 0.25.
Consider MMGP, for which the enrichment ratio was not above 0.25.
As for YYDN, the figure is not above 0.25.
Then PLDS, with not above 0.25; and NPKR, with not above 0.25.
As for FGMH, the figure is not above 0.25.
For DDIY, the enrichment ratio was not above 0.25.
In the case of SEMW, the enrichment ratio is not above 0.25.
Then SEMV, with 23.8; and SEPV, with not above 0.25.
SEIG: the enrichment ratio was determined as 13.1.
As for SPIG, the figure is not above 0.25; as for SFFV, not above 0.25.
Then KYIY, with not above 0.25.
Take SQIG: the enrichment ratio was determined as 9.99.
As for SEIY, the figure is 21.5; as for SEEV, 1.98; as for SEFV, 11.8.
KQPW: the enrichment ratio is not above 0.25.
As for DFRP, the figure is not above 0.25.
As for WSND, the figure is not above 0.25.
Then AMAT, with 3.36; and YYEG, with not above 0.25; and ESCY, with not above 0.25.
In the case of SRIC, the enrichment ratio is not above 0.25.
For LWNH, the enrichment ratio is not above 0.25.
